The supplement of paper PMC3334620
The full ranking holds about 33,000 sequences; the median of “E-score (-0.5 to 0.5)” is about -0.0014, and the highest 2% start at about 0.25. The entries come from a sample that favours the highest values as a whole.

Molecular target: T1, Cad1 (UniProt P24813)
T1 sequence: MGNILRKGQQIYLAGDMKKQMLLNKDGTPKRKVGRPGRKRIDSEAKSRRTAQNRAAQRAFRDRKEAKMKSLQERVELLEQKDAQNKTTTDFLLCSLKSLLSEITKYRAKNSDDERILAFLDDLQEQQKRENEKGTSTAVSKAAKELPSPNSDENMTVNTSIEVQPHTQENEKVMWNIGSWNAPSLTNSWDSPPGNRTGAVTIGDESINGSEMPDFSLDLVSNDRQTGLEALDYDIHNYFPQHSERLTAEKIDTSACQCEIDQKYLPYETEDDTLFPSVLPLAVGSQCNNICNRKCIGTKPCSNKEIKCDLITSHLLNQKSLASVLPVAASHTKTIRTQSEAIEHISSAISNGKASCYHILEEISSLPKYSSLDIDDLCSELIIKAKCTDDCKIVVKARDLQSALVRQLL
Assay: PBM E-score (8-mer binding enrichment) (E-score (-0.5 to 0.5)); higher = stronger / more preferred TF binding
Conditions: protein concentration: 100 nM; construct: GST-full length
In short: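 Yeast transcription factors, full-length or as DNA-binding domains, were expressed with a GST tag using PURExpress in vitro transcription/translation. At about 100-200 nM they were applied to universal all-10-mer Agilent arrays, double-stranded by primer extension on fresh or once-stripped slides. Fluorescent anti-GST detected bound protein, and masliner normalised the scans. E-scores for ungapped eight-base words, pooled with reverse complements, came from the Universal PBM Analysis Suite.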

Sequence | PBM E-score
GTTCGAAA | 0.241
CTTCCGCA | 0.0248
GATTTCGA | -0.0223
CCGGGTAG | 0.00529
AGCGCGCC | 0.082
GGCGGCTA | 0.0654
GGGCAACA | -0.0207
CGGAACAA | 0.29
ACTAAGCA | 0.181
CTGGAATC | -0.0416
AAATTAGT | 0.273
AAAGGACA | -0.0819
GATTTCTA | 0.123
CTTCCATA | -0.244
CTGAGTAC | -0.06
CATTGGAA | 0.0544
TACGAAAA | 0.0721
AGTAAGCG | 0.338
GTCCGTTA | 0.199
CCGAAGAA | 0.00754
ATTTGCAA | 0.277
TAACCCGA | -0.00699

Sequence | PBM E-score
CCTGACAA | -0.0066
GGCGCGCA | 0.195
AATATTCC | 0.297
AGAATTCT | 0.278
ATACTAAA | 0.231
GAGGTCGA | -0.153
ATAGAATC | -0.129
AATCCGGA | 0.306
GCGGCCGC | 0.175
ACGTAATA | 0.311
ACTATAGA | -0.00757
ACGGAAAA | 0.24
CATTAGTC | 0.217
ATAATTCG | 0.168
AAGAATTC | 0.0649
AATTAGGG | -0.172
CACTGTAA | 0.00669
CCATCCAG | -0.0345
ATACTACA | 0.264
CTAACTGC | -0.0676
CTGTTCGA | -0.08
AGCTAGCA | -0.0255

Sequence | PBM E-score
AGCTGAAT | -0.00032
CCGGAACA | 0.108
AAGCGCTA | 0.107
AGTGTGAC | -0.0643
ACTCGACG | 0.0798
AACGCTTC | -0.0949
AGGTCAAC | 0.00774
CGCTGACG | 0.0393
TTGCGCAA | 0.258
AGTCACTA | 0.0232
CCCCTAAC | -0.15
AAATTAAA | 0.257
CTGATTTC | 0.182
CCCTATAG | -0.143
TATATTAA | 0.326
CAAATATC | 0.261
ACTGGAGG | 0.0173
AATTTAAC | 0.124
AAACTAAG | 0.166
CACCGATG | -0.179
CAACAACA | 0.269
CTTTCACA | 0.209

Sequence | PBM E-score
TGACGTCA | 0.334
ACAGCTGG | 0.0155
CCTATTAC | -0.0089
AGATTTCC | 0.185
AAAGATAC | -0.051
AAATAGTC | -0.0981
AAGTTGGT | 0.252
CGTTAGTA | 0.289
AAGTCTGG | 0.105
AAACGAAT | 0.017
CTTGTTAA | -0.0916
ACATTTAG | -0.126
CGAAGCTC | -0.231
CGAGACCA | -0.0428
CCCACTCA | -0.193
ATGATATG | 0.29
GCTAATAC | 0.152
ATTGTGAA | 0.0555
ACTCGAGA | -0.0156
AATCGTGA | 0.0886
ATACACTA | 0.205
